# Compound activity: PubChem, National Center for Advancing Translational Sciences (NCATS)
# uPA surface inh = blocks generation of uPA at the cell surface; 330,000 compounds, 0.31% hits; Potency, µM (top dose mostly 38.3 µM), for inactives: top-dose activity change, negative = inhibition, most hits filed as inhibitors; AID 540303; cell surface uPA generation assay, qHTS; active = well fitted inhibition curve with a large enough effect; inconclusive = small, poorly fitted or top-dose-only effect; inactive = no such curve, though single readings can be large or run the other way; tested in mouse RAW 264.7 cells; note: potency is the fitted concentration of half-maximal effect; % is set by controls: 0 for no effect and ±100 for the full control effect; nearly all actives have a fitted effect of over 55% in size
# TRPV1 agonist = activates the human vanilloid receptor TRPV1; Q8NER1; TRPV1-expressing cells, Fluo-8 calcium influx, agonist mode; activation, % at 8.33 µM; 320,000 compounds, 0.19% hits; in the data active = activation above about 80%; inconclusive = between about 30% and that limit; note: 0% is about no effect
# Target sequence (Q8NER1 whole entry, looked up): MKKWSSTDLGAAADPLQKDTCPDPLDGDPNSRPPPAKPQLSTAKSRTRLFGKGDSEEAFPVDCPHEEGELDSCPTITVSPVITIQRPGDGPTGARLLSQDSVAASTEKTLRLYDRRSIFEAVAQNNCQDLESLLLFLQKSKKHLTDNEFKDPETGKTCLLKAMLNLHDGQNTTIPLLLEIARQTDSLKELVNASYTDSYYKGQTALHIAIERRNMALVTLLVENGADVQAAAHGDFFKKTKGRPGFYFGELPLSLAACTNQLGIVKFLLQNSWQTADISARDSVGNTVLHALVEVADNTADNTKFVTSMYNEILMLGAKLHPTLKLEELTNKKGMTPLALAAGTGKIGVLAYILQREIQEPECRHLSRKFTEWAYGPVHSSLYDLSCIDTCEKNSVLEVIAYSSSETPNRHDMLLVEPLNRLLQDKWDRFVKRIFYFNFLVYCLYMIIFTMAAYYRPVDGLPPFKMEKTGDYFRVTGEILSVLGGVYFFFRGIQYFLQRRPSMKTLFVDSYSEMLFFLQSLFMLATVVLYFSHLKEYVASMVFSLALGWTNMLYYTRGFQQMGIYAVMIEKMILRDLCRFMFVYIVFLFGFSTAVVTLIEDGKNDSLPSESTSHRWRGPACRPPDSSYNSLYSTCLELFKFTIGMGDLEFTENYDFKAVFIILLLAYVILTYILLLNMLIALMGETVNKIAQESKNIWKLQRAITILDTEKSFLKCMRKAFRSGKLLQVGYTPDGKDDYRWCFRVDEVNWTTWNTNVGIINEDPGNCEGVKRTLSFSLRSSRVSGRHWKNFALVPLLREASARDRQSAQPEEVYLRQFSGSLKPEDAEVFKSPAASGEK
#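 TRPV1-expressing cells were cultured overnight at 35.5C and loaded with Fluo-8 calcium dye for 40 to 90 min at room temperature. After a 10 s baseline, compound was added and calcium influx was read kinetically for 3 min (ex 480/em 520 nm).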
# Gal4-VP16 FLuc = inhibits Gal4-VP16 luciferase reporter, ROR gamma counter-screen; Potency, µM (top dose mostly 53.6 µM), without a hit: at the highest dose activity, negative = inhibition, actives largely listed as inhibitors; Drosophila S2 Gal4-VP16 UAS-luciferase, luminescence, 20 h; 310,000 compounds, 3.5% hits; AID 2546;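 note: Gal4-VP16 expression switched on by copper sulfate through the metallothionein promoter; potency is the fitted concentration of half-maximal effect; % is set by controls: 0 for no effect and ±100 for the full control effect; nearly all actives have a fitted effect of over 50% in size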
# RORgamma inh = blocks mouse ROR gamma transcriptional activity; P51450; Drosophila S2 Gal4-RORgamma UAS-luciferase reporter, 20 h; Potency, µM (series often up to 53.6 µM), for the others: at the top dose activity change, negative = inhibition, usual class: inhibitors; 310,000 compounds, 5.4% hits; note: potency is the fitted concentration of half-maximal effect; % is set by controls: 0 for no effect and ±100 for the full control effect; nearly all actives have a fitted effect of over 60% in size
#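 ROR gamma transcriptional activity was tracked as Gal4-UAS luciferase output in stably transfected Drosophila Schneider cells, with compound added 1 hr before 700 uM copper sulfate induction and a 20 hr ambient-temperature incubation.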
# TRPV1 PAM = enhances activation of the human vanilloid receptor TRPV1; Q8NER1; TRPV1-expressing cells, Fluo-8 calcium influx, capsaicin EC20 potentiation; potentiation, % at 8.33 µM; 320,000 compounds, 0.02% hits; AID 540277; in the data active = potentiation above about 80%; inconclusive = between about 30% and that limit; note: 0% is about no effect
#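 TRPV1-expressing cells were cultured overnight at 35.5C and loaded with Fluo-8 calcium dye for 40 to 90 min at room temperature. After a 10 s baseline, compound was added and calcium influx was read kinetically for 3 min (ex 480/em 520 nm).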
# * hit, by the source's call; ? = inconclusive; . = no result given. Compounds with a hit are over-represented: about 5.8% of the library has one in this group of screens. Unless noted, calls come from the whole dose curve; as a rule, active = well fitted curve in the direction sought with a large enough effect; inconclusive = small, poorly fitted or top-dose-only effect, or another doubt; inactive = no such curve, though single readings can be large; an effect the other way counts as inactive or inconclusive.
SMILES,uPA surface inh,TRPV1 agonist,Gal4-VP16 FLuc,RORgamma inh,TRPV1 PAM
CCOC(=O)CSc1nc2sc(C)c(C)c2c(=O)[nH]1,-4%,1,-18%,0%,-1
CCC(Sc1nc2c(c(=O)n1CC)SC(C)C2)C(=O)OC (stereo unspecified),-28%,13,-6%,14%,5
CCOc1ccc(N=NC2C(=O)N(C(N)=S)N=C2C)cc1 (stereo unspecified),?,-2,0.35µM*,0.32µM*,-10
CC/C(C)=N/NC(=S)NCc1ccco1,0%,1,?,10µM*,8
Cc1cc(NC(=O)NC(=O)c2ccc(F)cc2F)n[nH]1,-11%,.,?,8.9µM*,.
O=C1NC(=O)c2cc(Nc3ccccc3)c(Nc3ccccc3)cc21,.,.,-3%,35%,.
CCN(CC)C1CC(=O)N(c2ccc(Br)cc2)C1=O (stereo unspecified),-4%,2,18µM*,13µM*,-2
COc1ccc(-c2cn(-c3ccc(Br)cc3)c3[n+]2CCS3)cc1,-10%,1,?,6%,1
O=C(N/N=C/c1cccc([N+](=O)[O-])c1)C1COc2ccccc2O1 (stereo unspecified),3%,21,10%,16%,9
CCN(CC)S(=O)(=O)c1cccc(-c2n[nH]c(=S)n2Cc2ccccc2)c1,-8%,2,-2%,?,4
CCOC(=O)c1c(NC(=O)C2=C(C)NC(=S)NC2c2ccc(CC)cc2)sc(C)c1C (stereo unspecified),.,6,7.9µM*,3.5µM*,7
CC(=O)Nc1ccc(S(=O)(=O)Oc2ccc(N3C(=O)C4CCCCC4C3=O)cc2)cc1 (stereo unspecified),-5%,-2,13µM*,?,12
OC(CNCCc1ccc(C(F)(F)F)cc1)COc1ccc2ccccc2c1 (stereo unspecified),3%,7,11µM*,16µM*,-9
COc1ccc(OC)c(N=C2SCCCN2C(=O)c2ccc(N3C(=O)CCC3=O)cc2)c1,.,-2,.,.,5
COc1ccc(Cl)cc1NC(=O)CN(C)C(=O)c1cc2c(F)cccc2s1,6.3µM*,3,.,.,5
Cc1ccc2oc(C(Cl)(Cl)Cl)cc(=O)c2c1,?,-4,?,5µM*,4
CN(C(=O)c1cc2n(n1)C(C(F)(F)F)CC(c1ccco1)N2)c1ccc(OC(F)(F)F)cc1 (stereo unspecified),9%,12,18µM*,?,-6
Cc1ccc(C(OCC(O)CNC(CO)C(O)c2ccc([N+](=O)[O-])cc2)c2ccccc2)cc1 (stereo unspecified),-4%,-2,-4%,0%,-2
O=c1c2cn[nH]c2[nH]c(=S)n1-c1ccccc1Cl,7%,-6,-1%,10µM*,-3
Cc1ccc(NC(=O)C2COc3ccccc3O2)cc1S(=O)(=O)N1CCOCC1 (stereo unspecified),10%,?,.,.,-20
Nc1ccc2nc(-c3ccccc3)sc2c1,-14%,9,?,8.9µM*,-9
NC(=O)c1cc(Cl)ccc1OCC(=O)Nc1ccc2c(c1)OCO2,6.3µM*,1,.,.,5
Cc1ccc(-c2sc(-c3ccccc3)nc2CC(=O)Nc2ccccc2F)cc1,4%,13,5µM*,?,6
CCn1c(NC(=O)c2ccccc2)nc2ccccc21,-2%,8,2.5µM*,0.32µM*,0
N#CCCCS(=O)(=O)c1nnnn1-c1ccc(Br)cc1,.,.,-22%,8%,.
SMILES,uPA surface inh,TRPV1 agonist,Gal4-VP16 FLuc,RORgamma inh,TRPV1 PAM
COc1ccc(Cl)cc1Nc1nc(-c2sc(NC(=O)C(C)(C)C)nc2C)cs1,?,5,7.1µM*,?,-3
COc1cc([C@H]2c3[nH]c4ccccc4c3C[C@H]3C(=O)N4[C@@H](c5cc(OC)c(OC)c(OC)c5)c5[nH]c6ccccc6c5C[C@H]4C(=O)N23)cc(OC)c1OC,-11%,0,10µM*,?,1
CNC(=O)c1[nH]cnc1C(=O)N[C@@H](C)C(=O)OCc1ccccc1,2%,-1,-10%,33%,-7
COc1ccc(-c2cc(-c3n[nH]c(=S)n3-c3ccccc3OC)[nH]n2)cc1,1%,-3,?,?,15
C(=C1/CCCC2=C1Nc1ncnn1C2c1ccccc1)/c1ccccc1 (stereo unspecified),.,.,4µM*,2.8µM*,.
NC(C(=O)O)c1nn[nH]n1 (stereo unspecified),.,.,-13%,-2%,.
O=C(O)C1CC(=O)N(c2ccc(OCc3ccccc3Cl)cc2)C1 (stereo unspecified),-2%,2,?,14µM*,-13
Cc1cccc(-n2c(-c3ccco3)n[nH]c2=S)c1,1%,-1,?,11µM*,-2
COC(=O)c1cc(OC)c(OC)cc1NC(=O)c1c(-c2ccccc2Cl)noc1C,.,3,1%,8%,-13
COC(=O)c1[nH]c2cc(OC)ccc2c1NC(=O)c1c(F)cccc1F,5%,?,-11%,4%,-20
NS(=O)(=O)c1ccc(NC(=S)Nc2ccc(OCc3ccccc3)cc2)cc1,8%,1,-2%,-19%,5
CCn1c(=O)n(CC)c2cc(N3CCCC3)c(NC(=O)c3ccc(C)cc3)cc21,-6%,5,7%,2%,1
CC1CN(c2ccc(NC(=S)Nc3ccc(N4CC(C)OC(C)C4)cc3)cc2)CC(C)O1 (stereo unspecified),-3%,1,8.9µM*,2.5µM*,7
CC(=O)N1c2ccc(S(=O)(=O)N3CCC(C(=O)Nc4cccc(Cl)c4)CC3)cc2CC1C (stereo unspecified),?,2,11µM*,-31%,4
O=C(O)CCc1ccc(-c2cccs2)o1,-29%,-1,?,11µM*,10
O=C(c1ccco1)N1CCC[C@@]2(CCN(c3cccc(-c4ccccc4)c3)C2)C1,.,.,18%,27%,.
CNC(=S)N/N=C/C1=CCC2CC1C2(C)C (stereo unspecified),?,22,2.5µM*,1.3µM*,-22
COc1ccc2nc(C)cc(SCC(=O)NNC(=O)COc3ccccc3)c2c1,-8%,.,-1%,12%,.
N/C(=N\OC(=O)CCC1CCCCC1)c1ccc([N+](=O)[O-])cc1,-4%,8,24%,45%,-18
CCn1cc(CNC(=S)Nc2cccc(Cl)c2C)cn1,1%,5,2%,-40%,-6
CCn1nnc2cc(C(=O)NCCc3ccccc3F)ccc21,-6%,5,11µM*,?,8
CN(C)c1ccc(CNc2ccccn2)cc1,0%,6,-7%,-4%,-10
COc1ccc(/C=N/Nc2nc(Nc3ccccc3)nc(N3CCCC3)n2)cc1,-1%,4,-6%,2.8µM*,7
COc1ccc2c(c1)c(=O)oc1cc(OCC(=O)N3CCCC(C)C3)ccc12 (stereo unspecified),-7%,-4,10µM*,-29%,8
CCn1ncc(/C=N/NC(=O)c2cc(Cl)ccc2OC)c1C,-3%,0,-6%,10%,9
O=C(/C=C/c1ccc(F)cc1)NC(=S)N1CCOCC1,3%,-2,3%,8%,9
CC1=C(c2ccccc2)C(=S)NC(C)(C)C1,2%,2,7.1µM*,2.5µM*,-3
O=C(Nc1ccccc1F)C1CCN(S(=O)(=O)c2cccc3nonc23)CC1,3%,0,3%,60%,-1
CSc1nnc(NC(=O)c2ccc3c(c2)OCO3)s1,-16%,?,4.5µM*,2.5µM*,-16
